7 compounds from PubChem BioAssay (NCATS) can be followed below.

Inconclusive results are not listed. Activity calls are given as the source filed them. Calls follow the shape of the dose curve; as a rule, active = well fitted inhibition curve with a large enough effect; inconclusive = small, poorly fitted or top-dose-only effect; inactive = flat fitted curve, though single readings scatter.

Common to all, as to test: qHTS profiling for inhibitors of Plasmodium falciparum proliferation (AID 504749); also: nearly all actives have a fitted effect of over 60% in size
Conditions in all cases: P. falciparum in erythrocytes, SYBR Green DNA, 72 h; series mostly up to 28.7 µM

One test concerns CP238. In a few lines:
(§1)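 In a 72 h erythrocytic culture (37 C, humidified, 5% CO2) at 2.5% hematocrit and 0.3% starting parasitemia, compounds were tested; SYBR Green I in detergent lysis buffer stained parasite DNA overnight.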

The next test has as its system CP247. In a few lines:
as §1

The next test deals with CP250. In short, it runs like this:
as §1

In a further test the test system is CP252. In short, it runs like this:
as §1

For another test, the system named is CP256. In a few lines:
as §1

The test system of a further test is CP260. In short, it runs like this: as §1
The test system of the next test is CP262. In short, it runs like this:
as §1

A further test deals with CP265. In a few lines: as §1
Another test has as its system CP266. In a few lines: as §1
A further test has as its system CP268. In short, it runs like this: as §1
Potency is read from the fitted curve at half-maximal effect.

Take `COc1ccc2c(c1OC)C(=O)OC2[C@H]1c2c(cc3c(c2OC)OCO3)CCN1C` (some centres undefined): the Potency entry in the test with CP238, in the test on CP247, in the test with CP250, in the test on CP252, in the test on CP256 and in the test with CP260 was “inactive” each time. Moreover, the Potency result with CP262, in the test on CP265, in the test with CP266 and with CP268 was “inactive” in each case.

`CCCCCCCCCCCC(CC1OC(=O)C1CCCCCC)OC(=O)C(CC(C)C)NC=O` (centres undefined): the Potency with CP238 was 0.708 µM (active); with CP247, 0.398 µM (active); in the test with CP250, 0.447 µM (active); in the test with CP252, 0.794 µM (active); in the test with CP256 it was 0.708 µM (active); in the test with CP260, 0.794 µM (active). Further, the Potency in the test with CP265 is 0.631 µM (active). In addition, the Potency result with CP262 and in the test on CP266 was “inactive” throughout.

In the case of `CCC(C(=O)O)C1CCC(C)C(C(C)C(O)C(C)C(=O)C(CC)C2OC3(C=CC(O)[C@@]4(CC[C@](C)(C5CC[C@@](O)(CC)C(C)O5)O4)O3)C(C)CC2C)O1` (some centres undefined), the Potency in the test on CP238 was 1.12 µM (active); in the test on CP247, 0.891 µM (active); with CP250, 1.12 µM (active); in the test on CP252, 0.891 µM (active); in the test with CP256, 2 µM (active); with CP260, 0.631 µM (active). Further, the Potency with CP262 is 0.849 µM (active); in the test on CP265 it was 1.26 µM (active); in the test with CP266, 1.35 µM (active); in the test on CP268, 1.07 µM (active).

For the compound `COc1ccc([C@@H]2CNC(=O)C2)cc1OC1CCCC1`, the Potency entry in the test with CP238, with CP247, in the test on CP250, with CP252, in the test with CP256 and in the test on CP260 was “inactive” in each case. In addition, the Potency entry in the test on CP262, in the test with CP265, in the test with CP266 and in the test on CP268 was “inactive” in each case.

As to `COc1cccc2c1C(=O)c1c(O)c3c(c(O)c1C2=O)C[C@@](O)(C(=O)CO)C[C@@H]3O[C@H]1C[C@H](N)[C@H](OC2CCCCO2)[C@H](C)O1` (some centres undefined), the Potency was 5.01 µM (active) with CP238; 3.55 µM (active) in the test with CP247; 2.51 µM (active) in the test on CP250; 11.2 µM (active) with CP252; 8.91 µM (active) with CP256; 2.24 µM (active) in the test on CP260. The Potency in the test on CP265 was 8.91 µM (active); with CP266, 7.57 µM (active); with CP268, 8.49 µM (active). The Potency entry in the test with CP262 was “inactive”.

In the case of `Nc1nc2c(c(=O)[nH]1)N(C=O)[C@H](CNc1ccc(C(=O)N[C@@H](CCC(=O)O)C(=O)O)cc1)CN2`, the Potency entry in the test on CP238, in the test on CP247, with CP250, in the test with CP252, with CP256 and with CP260 was “inactive” in each case. For the same compound, the Potency entry with CP262, in the test on CP265, in the test with CP266 and in the test on CP268 was “inactive” in each case.

For the compound `OCC(O)C(O)C(O)CO` (centres undefined), the Potency entry in the test with CP238, in the test on CP247, in the test with CP250, in the test on CP252, in the test with CP256 and with CP260 was “inactive” throughout. Also, the Potency result with CP262, with CP265, in the test on CP266 and in the test with CP268 was “inactive” in each case.
